PubChem BioAssay (NCI)
About 79,000 compounds went through this panel and 15% of them were active in at least one assay; those are over-represented in the sample as a whole. Values without a mark were called inactive. Calls of active or inactive are those of the source. No stated cut-off is given here; in the data, active means growth inhibition above about 70%; inactive means the rest.

Legend:
[1] = NCI Yeast Anticancer Drug Screen. Data for the rad50 strain (AID 155);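 further: 0% = growth of vehicle-only cultures of the same strain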; details: S. cerevisiae rad50 strain growth inhibition; at 50.0 µM; active compounds read high
In short: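 DNA repair mutant yeast, compound exposure, growth read-out; inhibition is taken relative to vehicle.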

[2] = NCI Yeast Anticancer Drug Screen. Data for the mec2-1 strain (AID 157); details: S. cerevisiae mec2-1 strain, at 50.0 µM, active compounds read high
In short: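 Mutant yeast (mec2-1) grown with compound; growth inhibition relative to vehicle control reported.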

[3] = NCI Yeast Anticancer Drug Screen. Data for the sgs1 mgt1 strain (AID 161);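 further: 0% = growth of cultures given vehicle only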; details: S. cerevisiae sgs1 mgt1 strain, at 50.0 µM, active compounds read high
In short: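 Percent growth inhibition was derived by comparing compound-exposed mutant yeast with vehicle-exposed cultures. The strain carries alterations in DNA damage repair.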

[4] = NCI Yeast Anticancer Drug Screen. Data for the cln2 rad14 strain (AID 165);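 further: 0% = growth equal to vehicle treated cultures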; details: S. cerevisiae cln2 rad14 strain, at 50.0 µM, active compounds read high
In short: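 Readout is yeast growth inhibition versus vehicle-treated controls, using a strain with cln2 and rad14 alterations exposed to compound.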

[5] = NCI Yeast Anticancer Drug Screen. Data for the bub3 strain (AID 167); details: S. cerevisiae bub3 mutant strain, at 50.0 µM, active compounds read high
In short: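 In this screen, a yeast mutant lacking normal mitotic checkpoint function is challenged with compound. Relative growth versus vehicle gives the inhibition value.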

[6] = NCI Yeast Anticancer Drug Screen. Data for the mlh1 rad18 strain (AID 175); details: S. cerevisiae mlh1 rad18 strain growth inhibition; at 50.0 µM; active compounds read high
In short: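 Genetically defined yeast (DNA repair-deficient) exposed to compounds; growth inhibition determined relative to vehicle.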

Row | Structure (SMILES) | growth inhibition [1] | growth inhibition [2] | growth inhibition [3] | growth inhibition [4] | growth inhibition [5] | growth inhibition [6]
1 | C=CCOC(=O)NC1C(OC(C)[C@@H](NC(=O)OCc2ccccc2)C(=O)OC(C)(C)C)OC(COC(C)=O)C(OC(C)=O)C1OC(C)=O (stereo partly drawn) | -26.9% | -23.8% | -16.4% | 22.1% | -1.55% | -4.15%
2 | CC1CN(c2ccccc2)NC1=O (stereo not drawn) | 0.4% | -32.7% | 0.05% | 27.1% | -19.6% | -7.55%
3 | N#CNC(=O)c1ccc(Cl)cc1 | -2.8% | -12.5% | -11.1% | -21.4% | -14.4% | -0.4%
4 | Nc1cc(F)cc(C(F)(F)F)c1F | 13.5% | -32.3% | -4.3% | -12.2% | -5.35% | 18.6%
5 | COC(=O)c1ccncc1 | -2.6% | 2.95% | -2.8% | -35.8% | 10.4% | -0.45%
6 | O=[N+]([O-])c1nccn1CCC[n+]1ccc2ccccc2c1 | -25.4% | -7.7% | -8.6% | -2% | -13.8% | -17%
7 | CC1=C(CCC(C)CO)O[C@H]2C[C@H]3[C@@H]4CC[C@H]5C[C@@H](O)CC[C@]5(C)[C@H]4CC(=O)[C@]3(C)[C@@H]12 (stereo partly drawn) | 64.3% | 28.6% | 84% (active) | 38.4% | 67.3% | 70.8% (active)
8 | CCOC(=O)CCCN(c1sc(C)c(-c2ccccc2)c1C(=O)OCC)S(=O)(=O)c1ccc(C)cc1 | -16.6% | -3.25% | -14.6% | -29.3% | -3.75% | 4.5%
9 | O=C(COc1cccc(Cl)c1)Nc1ccc(C(=O)CCl)cc1 | 23.9% | 49.5% | 35.9% | 11.8% | 47% | 44.5%
10 | COC1CCC2CC3(CCC2(C)C1O)OCCO3 (stereo not drawn) | 1.25% | 0.85% | -1.45% | -12.3% | 26.1% | -14.4%
11 | COc1ccc(-c2oc3ccccc3c(=O)c2O)cc1OC | 2.3% | 9.9% | 16.2% | -10.8% | 21.4% | -11.1%
12 | CCCCCNC(=O)c1ccc(C)cc1 | 2.5% | -4.15% | 1.05% | -12.6% | -10.8% | -70%
13 | CCCCOc1n[nH]c(=O)c2ccccc12 | -2.4% | -13% | -3.65% | -25.4% | -7.9% | 8.6%
14 | c1ccc(Cn2cccc2N=Nc2ccccc2)cc1 | 26.4% | 2.8% | 6.55% | 6.8% | -4% | 14.3%
15 | O=C(CCl)Nc1ccc(SSc2ccc(NC(=O)CCl)cc2)cc1 | 33.8% | 13% | 47.1% | 43.2% | 10.1% | 12.9%
16 | Cn1c(=O)c2[nH]c(CCCCCc3nc4c([nH]3)c(=O)n(C)c(=O)n4C)nc2n(C)c1=O | -9% | 7.15% | -27.3% | -18.5% | -16.4% | -16.1%
17 | CCOC(=O)CCCCCOC1CCCCO1 (stereo not drawn) | 7.4% | 18.2% | 11.2% | -0.1% | -7.35% | -10.5%
18 | O=S(=O)(c1ccc(Cl)cc1)c1ccccc1C1=NCCN1 | -37.8% | -44.9% | -5.7% | 6.3% | -43.8% | -23.8%
19 | CCOC(=O)C1=C(C)N(NC(N)=O)C(C)(O)C12CCOC2=O (stereo not drawn) | 32% | 0% | -10.8% | 13.1% | 3.2% | 39%

Row | Structure (SMILES) | growth inhibition [1] | growth inhibition [2] | growth inhibition [3] | growth inhibition [4] | growth inhibition [5] | growth inhibition [6]
20 | O=C(O)c1sccc1Cc1ccsc1 | -6.85% | -10.8% | -8.65% | -27.6% | -25.9% | 5%
21 | Nc1ccc([N+](=O)[O-])c(C(F)(F)F)c1 | 14.1% | -33.6% | 4.25% | -14.4% | -6.55% | 22.6%
22 | Cc1cc(=O)[nH]c(NN)n1 | 1% | -1.85% | -1.85% | 23.1% | 21.9% | 2.15%
23 | CCC(=O)C(CCN(C)C)c1ccccc1 (stereo not drawn) | -10.4% | -0.85% | 9.9% | -22.6% | -11.1% | -7.9%
24 | CCOC(=O)C1C=NC([N+](=O)[O-])=C1Br (stereo not drawn) | 0.15% | 24.8% | 13.4% | -4.25% | 18.4% | 9.15%
25 | O=CNCCN(C=O)CCO | -28.6% | -29.9% | -31.9% | 1.85% | -12% | -9.55%
26 | O=C(O)C(=O)Cc1cccc(Cl)c1[N+](=O)[O-] | 2.15% | 5.25% | 13.4% | -10.6% | -4.75% | 15%
27 | CC(C)(C)NC(=O)Oc1ccc(Br)cc1Br | -1.5% | 14.4% | 18.6% | -14.2% | 9.75% | 21.2%
28 | CCCC(CCc1ccccc1)C(N)=O (stereo not drawn) | 1.4% | -5.7% | 9.15% | -7.35% | 10.8% | -1.9%
29 | CCn1c(C)nc([N+](=O)[O-])c1Sc1ncn[nH]1 | 10.2% | -10.3% | 11.2% | 5.1% | -7.05% | -59.7%
30 | O=C(O)CCC12CCC(=O)C=C1NC(=O)CC2 (stereo not drawn) | 1.55% | -4.4% | -7.2% | -1.65% | 0.15% | -1.25%
31 | O=C(/C=C/c1ccc(O)cc1)OC[C@@H](O)COC1OC(CO)C(O)C(O)C1O (stereo partly drawn) | -5.8% | -5.05% | -4.35% | 6.8% | 8.2% | -3.65%
32 | COC(=O)C(O)c1ccc(C(C)C)cc1 (stereo not drawn) | -34.5% | -18.6% | -13.9% | -33.2% | -26.4% | -9.2%
33 | C#CC[N+](CC)(CC)CC | 2.6% | -11.9% | -11.3% | -84% | -3.3% | -13.2%
34 | COc1ccc(-c2c3c(nc4nc(SC)nc(SC)c24)CCCC3)cc1OC | 1.15% | -10.4% | 1.25% | 1.15% | -2.65% | 6.8%
35 | Cc1ccc(S(=O)(=O)C(C#N)CCC(=O)c2ccc(Cl)cc2)cc1 (stereo not drawn) | 6.25% | 3.55% | 6.75% | 9.45% | 10.2% | 17.6%
36 | CCC1CCC(OC(=O)Nc2cccc3ccccc23)CC1 (stereo not drawn) | 12.2% | -26.1% | -5.35% | 3.7% | 4.85% | -10.4%
37 | N#CC1CC12c1ccccc1C(=O)c1ccccc12 (stereo not drawn) | -1.9% | 0.25% | 0.8% | -16.1% | -21.4% | -4.75%
38 | NC(=O)NC(=O)N/N=C/c1ccccc1 | 23.2% | 2.4% | 2.8% | 4.15% | 7.6% | 14.9%
